# Source: PubChem BioAssay (NCATS)
# Values without a mark were called inactive. Calls come from the whole dose curve; as a rule, active = well fitted curve in the direction sought with a large enough effect; inconclusive = small, poorly fitted or top-dose-only effect, or effect the other way, or another doubt; inactive = no such curve, though single readings can be large or run the other way.
# Experiment: qHTS of Nrf2 Activators: LOPAC Validation (AID 624149); note: 0% is about no effect
# Conditions: Nrf2/ARE reporter cell assay; series mostly up to 46.1 µM; activation: at the top concentration
# Excerpt: Many diseases have some form of oxidative stress injury and ties to inflammation, causing a host of problems for the patient. The antioxidant response element (ARE) plays an important role in alleviating the harmful effects of oxidative stress. The antioxidant response element (ARE) is a transcriptional regulatory element involved in the activation of genes coding for a number of antioxidant proteins and detoxifying enzymes. These enzymes work in concert to protect tissues from oxidative insults and chemical toxicities in human hepatocytes and immune cells. The protective effects of ARE activation are primarily triggered through Nrf2 (NF-E2-related factor) binding to and activating AREs. It is known that Nrf2 controls the production of over 250 antioxidant and detoxification proteins (Hu et al., 2006), thereby protecting tissues by increasing cellular antioxidant content and suppressing inflammatory signaling pathways. The transcription factor Nrf2 is a central link between oxidative chemicals, such as phenolic antioxidants and electrophilic compounds, and the activation of ARE. Nrf2 levels are constitutively low as a consequence of its interaction with Keap1, which targets its degradation (Zipper and Mulcahy, 2002). Electrophiles react with key cysteine residues in Keap1, releasing Nrf2 and allowing its translocation to the nucleus. Once within the nucleus, Nrf2 complexes with coactivators such as p300, and binds to the AREs to induce gene transcription of cytoprotective enzymes, resulting in the prevention of toxicity. Activation of Nrf2 protects tissues by increasing cellular antioxidant content and suppressing inflammatory signaling pathways. Identifying novel and potent Nrf2 activators by using the AREc32 cell line to detect ARE activation by small molecules will lead to the identification and development of probes to study protective pathways in multiple tissues. These specific probes are essential to study the ARE pathway, and eventually to determine whether this pathway does activate genes that could protect against a host of diseases, including cardiovascular diseases, obesity, diabetes, Alzheimer's, and Parkinson's disease.
# This project's aim is to identify novel and potent Nrf2 activators by using the AREc32 cell line to detect ARE activation by small molecules, which will lead to the identification and development of probes to study the ARE pathway.
# NIH Chemical Genomics Center [NCGC]
# NIH Molecular Libraries Probe Centers Network [MLPCN]
# Assay Submitter (PI): Curtis Klaassen, University of Kansas Medical Center
# 5 uL of 1000 cells/well of AREc32_Fluc cells are seeded into 1536-well plate in OPTI-MEM medium with 5% FBS. The plates are incubated overnight at 37 deg C with 5% CO2. Then through pin tool transfer, 23 nL of compounds are added to each well before a 24 hr incubation at 37 deg C with 5% CO2. After the addition of 2.5 uL of Steady-Glo. the plates are kept at RT for 30 min, before they are read on the ViewLux
row,Structure (SMILES),activation [%]
1,CN(C)c1nc2c(Br)c(Br)c(Br)c(Br)c2[nH]1,-2.33
2,NC(N)=NC(=O)c1nc(Cl)c(N2CCCCCC2)nc1N,-1.01
3,N#C/C(=C\c1c[nH]c2ccccc12)C(=O)c1ccc(O)c(O)c1,0.895
4,O=C(O)CC[C@@H](C(=O)O)N1C(=O)c2ccccc2C1=O,-0.433
5,CC(C)ON([C@@H](C(=O)NO)C(C)C)S(=O)(=O)c1ccc(-c2ccccc2)cc1,-0.321
6,O=C(O)CC1CCCc2ccccc2C1O (stereo not given),-1.08
7,O=[N+]([O-])c1ccc(CSc2ncnc3c2ncn3[C@@H]2O[C@H](CO)[C@@H](O)[C@H]2O)cc1,-2.22
8,O=Nc1ccc2oc(=O)ccc2c1,6.78
9,CCCCCC(O)c1cccc(OCc2ccc3ccccc3n2)c1 (stereo not given),-1
10,CN(C)CCCO[C@@H]1[C@H]2OC(C)(C)O[C@H]2O[C@@H]1[C@H](O)CO,-0.922
11,CN1CCc2cc(NC(=O)Nc3cccnc3)ccc21,-2.4
12,O=C(O)c1cc(=O)c2ccccc2[nH]1,0.499
13,Fc1ccc(C(OCCCc2cnc[nH]2)c2ccc(F)cc2)cc1,-2.24
14,NC(=O)C(=O)O,-0.518
15,O=C(O)[C@@H]1C[C@H](C(=O)O)N1,-1.3
16,COc1ccc2c(c1)CCC1C2CC[C@@]2(C)C1CC[C@@H]2NCCCCCCN1C(=O)CCC1=O (stereo not given in full),-1.25
17,CCCCN1CCC(n2c(=O)[nH]c3ccccc32)CC1,-1.81
18,COc1ccc(/C=C/C(=O)Nc2ccccc2C(=O)O)cc1OC,-4.41
19,CN(C)c1ccc(/C=C2\C(=O)Nc3ccccc32)cc1,1.72
20,CCN1/C(=C/C(C)=O)Sc2ccc(OC)cc21,-2.12

row,Structure (SMILES),activation [%]
1,N[C@@H](CC(=O)O)C(=O)O,1.28
2,N#C/C(=C\c1ccc(O)c(O)c1)C(=O)c1ccc(O)c(O)c1,-1.52
3,CC(=O)N[C@H](C(=O)O)C(C)(C)SN=O,9.28
4,C[N+]1(C)CCC(OC(=O)C(c2ccccc2)c2ccccc2)CC1,0.542
5,CCN(CC)c1ncnc2c1ncn2[C@@H]1O[C@H](COP(=O)(O)OP(=O)(O)C(Br)(Br)P(=O)(O)O)[C@@H](O)[C@H]1O,1.23
6,OC[C@H]1O[C@@H](n2cnc3c(NC4CCCC4)ncnc32)[C@H](O)[C@@H]1O,-2.27
7,Cc1ccc(S(=O)(=O)/C=C/C#N)cc1,-1.6
8,CC[C@@H](C)[C@H]1O[C@]2(CC[C@H]1C)C[C@@H]1C[C@@H](CC=C(C)[C@@H](O[C@H]3C[C@H](OC)[C@@H](O[C@H]4C[C@H](OC)[C@@H](O)[C@H](C)O4)[C@H](C)O3)[C@@H](C)C=CC=C3CO[C@@H]4[C@H](O)C(C)=C[C@@H](C(=O)O1)[C@]34O)O2,-2.86
9,Cc1cc(NC(=O)Nc2ccc3c(ccn3C)c2)sn1,-0.586
10,C=C[C@@H]1CN2CC[C@@H]1C[C@H]2[C@H](O)c1ccnc2ccc(OC)cc12,-0.924
11,COC1=C(OC)C(=O)c2ccccc2C1=O,1.14
12,c1cnc2c(c1)ccc1cccnc12,-1.99
13,CC1OC1P(=O)(O)O (stereo not given),0.721
14,CCOC(=O)C1=C(C)NC(C)=C(C(=O)OCC)C1c1c(F)c(F)c(F)c(F)c1F,0.963
15,COc1cccc(OC)c1OCCNCC1COc2ccccc2O1 (stereo not given),-1.53
16,O=C(O)/C=C/C(O)c1ccc(Cl)cc1 (stereo not given),-1.63
17,O=C(c1cc(O)c(O)c([N+](=O)[O-])c1)c1ccccc1F,-1.19
18,CC(COc1ccc(/C=C/c2ccccc2)cc1)[N+](C)(C)C (stereo not given),-1.53
19,COc1ccccc1CNCCCCCCNCCCCCCCCNCCCCCCNCc1ccccc1OC,4.76
20,CCCCCCCCCCCCCCCCCC(=O)OC(CC(=O)O)C[N+](C)(C)C (stereo not given),-0.687
